GLP1R inv ag = inverse agonists of human GLP-1 receptor; Potency, µM (top dose mostly 38.3 µM), without a hit: top-dose activity change, negative = inhibition, usual class: inhibitors; AID 624417; actives 1.6% (n = 410,000); HEK293 GLP-1R CRE-luciferase, luminescence, 24 h; GLP-1R form is constitutively active; P43220; note: potency is the fitted concentration of half-maximal effect; % is set by controls: 0 for no effect and ±100 for the full control effect; nearly all actives have a fitted effect of over 55% in size
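Stable HEK293 clone (constitutively active GLP-1R + cAMP-response luciferase); 200 cells/uL plated, 12 h pre-culture, compound 24 hr, 37 deg C/5% CO2; detection reagent 12 min RT; luminescence.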
GLP1R ag = activates the human GLP-1 receptor; P43220; HEK293 GLP-1R CRE-luciferase, luminescence, 4-6 h; cells express a hypersensitive GLP-1R form; Potency, µM (highest dose often 45.6 µM), without a hit: at the top dose activation, actives largely listed as activators; actives 0.007% (n = 380,000); AID 624172; note: potency is the fitted concentration of half-maximal effect; % of control where 0% means no effect
DRD3 agonist = activates the human D3 dopamine receptor | P35462 | D3R DiscoveRx beta-arrestin cells, luminescence, 90 min | max activation, % | actives 0.58% (n = 410,000); in the data active = max activation above about 30%; note: 0% is about no effect
Target sequence (P35462 whole entry, looked up): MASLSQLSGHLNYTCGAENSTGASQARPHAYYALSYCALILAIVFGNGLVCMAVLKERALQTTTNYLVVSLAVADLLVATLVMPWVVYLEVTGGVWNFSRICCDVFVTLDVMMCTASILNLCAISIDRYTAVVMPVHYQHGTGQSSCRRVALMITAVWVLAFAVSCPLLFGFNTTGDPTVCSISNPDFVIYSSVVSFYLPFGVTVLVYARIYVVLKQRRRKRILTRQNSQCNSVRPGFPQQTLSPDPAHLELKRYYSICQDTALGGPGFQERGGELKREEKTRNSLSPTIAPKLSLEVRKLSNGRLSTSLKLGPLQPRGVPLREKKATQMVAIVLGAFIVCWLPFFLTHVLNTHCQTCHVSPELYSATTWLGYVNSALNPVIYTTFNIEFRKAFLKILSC
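Agonist mode: compounds and dopamine controls were applied to plated cells for 90 min at 37 degrees C after an overnight attachment at 1500 cells/well. Luminescent read-out followed 30 - 60 minutes at room temperature with DiscoveRx detection reagent.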
D3 antag = blocks the human D3 dopamine receptor; P35462; D3R cells, DiscoveRx beta-arrestin luminescence, antagonist mode; stronger effect = lower value; max response, negative = inhibition, %; actives 2.5% (n = 360,000); in the data active = max response below about -50%; inconclusive = no clear call, values can overlap the other calls; note: % is set by controls: 0 for no effect and ±100 for the full control effect
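Cells expressing the human receptor were seeded at 1500 cells/well, incubated overnight at 37 degrees C in 5% CO2, then exposed to library compounds with dopamine controls for 90 minutes at 37 degrees C before luminescent detection.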
Active calls of the source: *; ? = inconclusive; nt = no result given; ! = a repeat was not active. The list is not random: actives were taken first. Their share in the collection is about 4.3%. Unless noted, calls come from the whole dose curve; as a rule, active = well fitted curve in the direction sought with a large enough effect; inconclusive = small, poorly fitted or top-dose-only effect, or another doubt; inactive = no such curve, though single readings can be large; an effect the other way counts as inactive or inconclusive.

SMILES	GLP1R inv ag	GLP1R ag	DRD3 agonist	D3 antag
COc1ccc(N2CCN(C(=O)CCn3nc(C)c(S(=O)(=O)N4CCCC4)c3C)CC2)cc1	-5%	nt	-8	nt
Cc1ccc(C)c(N2CCN(C(=O)c3ccc(CS(=O)Cc4ccc(Cl)cc4)o3)CC2)c1 (stereo not given)	10µM*	-4%	3	-13
COc1cc2c(=O)n(CCCN3CCOCC3)c(=S)[nH]c2c(OC)c1OC	-10%	-2%	-4	-83*
O=C(NC(c1ccc(Cl)cc1)c1ccsc1)C1CCN(Cc2cccc(C(F)(F)F)c2)CC1 (stereo not given)	?	-3%	-21	-93*
Cc1c(C(=O)OCc2ccccc2)[nH]c2c1C(=O)CC(c1ccc(C(C)(C)C)cc1)C2 (stereo not given)	-2%	nt	-3	nt
CN1C(=O)/C(=C/c2cc(N=Nc3ccccc3)ccc2O)SC1=S	0%	-7%	-1	-135*
O=S(=O)(c1cccc(F)c1)N1CCC(Oc2ccc(-n3cnnn3)cc2)CC1	16%	nt	-2	nt
CCCCOc1ccc(C(=O)NCCS(=O)(=O)N2CCN(c3ccccc3OC)CC2)cc1	10µM*	nt	20	nt
Clc1ccccc1OCCCCN1CCCCC1	-1%	-1%	-25	-95*
CCc1ccc(NC(=O)Cn2nnc(C(=O)Nc3cc(C)ccc3OC)c2N)cc1	-7%	nt	6	nt
CCc1cc(=O)oc2cc(C)cc(OCC(=O)NC3CCN(Cc4ccccc4)CC3)c12	-14%	5%	-1	?
O=C(/C=C/c1ccccc1)NC(=S)NNC(=O)c1cccnc1	10%	4%	11	?
COc1cc(Nc2c(C#N)cnc3cc(OCCCN4CCN(C)CC4)c(OC)cc23)c(Cl)cc1Cl	nt	6%	-11	nt
COc1ccccc1CNC(=O)C(=O)NCC(c1ccc2c(c1)OCO2)N1CCOCC1 (stereo not given)	17%	nt	9	nt
CNC(=O)c1nnsc1S(=O)c1ccc(Cl)cc1 (stereo not given)	?	-3%	-22	-55*
CC(=O)c1ccc(OC2(C)CCN(Cc3cc4ccccc4[nH]3)C2)cc1 (stereo not given)	?	-1%	-20	-55*
CCN(c1ccccc1)S(=O)(=O)c1cc(C(=O)NCC(c2ccc(OC)cc2)N(C)C)ccc1C (stereo not given)	11µM*	1%	-20	-90*
Cc1nc2sccn2c(=O)c1S(=O)(=O)NCC1CCN(Cc2ccc(Cl)cc2)CC1	10µM*	13%	-2	-6
COc1cc(/C=N/Nc2nc(N3CCCC3)nc(N3CCCC3)n2)ccc1O	0%	15%	0	34
Cc1nn(-c2ccccc2)c(OC(=O)C(C)(C)C)c1Sc1ccccc1	-21%	nt	-15	nt
O=C(COC(=O)Cc1ccccc1F)Nc1ccc2[nH]c(=O)[nH]c2c1	19%	9%	-9	-5
COc1ccccc1C(C)NCC(=O)NCc1ccc(C)cc1 (stereo not given)	?	10%	-36	-58*
COc1ccc(Cl)cc1NS(=O)(=O)c1cccc(C(=O)NC2CCN(Cc3ccccc3)CC2)c1	?	-7%	-25	-104*
C=C(C)C1CC=C(CN2CCC(O)CC2)CC1 (stereo not given)	-15%	0%	-25	?
C[C@@H]1CCN(C(=O)[C@H](CCCN=C(N)N)NS(=O)(=O)c2cccc3c2NC[C@H](C)C3)[C@@H](C(=O)O)C1	nt	nt	95*	nt
SMILES	GLP1R inv ag	GLP1R ag	DRD3 agonist	D3 antag
CCCCC1C2=C(CC(C)(C)CC2=O)OC2=C1C(=O)CC(C)(C)C2	8.9µM*	4%	-4	21
C=C1CCN([C@@H](Cc2ccccc2)C(=O)NCc2ccc(Cl)cc2)S(=O)(=O)c2ccccc21	?	4%	-21	-56*
Cn1nnnc1SCC(=O)NNC(=O)c1ccc(Cl)cc1	5%	1%	8	11
O=C(c1cccnc1)N1CCN(CCCc2ccccc2)CC1	-11%	1%	52*	5
O=C(c1c[nH]c2ccccc12)N1CCN(Cc2ccccc2)CC1	-21%	4%	-11	-15
O=C1OC(c2ccccc2)(c2ccccc2)c2ccccc21	7.9µM*	12%	-10	?
Cc1nc2c(c(C)nn2-c2ccccc2)c(C)c1CCC(=O)Nc1ccc(F)cc1	-6%	nt	44*	nt
COc1ccc(-n2c(CC3C(=O)N(C)c4ccc(C)cc43)nc3ccccc3c2=O)cc1 (stereo not given)	-29%	nt	1	nt
CC(C)CC(=O)NC(c1ccccc1Cl)c1c(O)ccc2ccccc12 (stereo not given)	8.9µM*	-5%	-3	-1
COc1ccccc1CNC(=O)Cc1ccc(C)cc1	?	0%	3	8
CCOC(=O)C(=CNc1ccccc1Cl)C(=O)OCC	12%	-8%	2	45
CC(C)Oc1ccc(OCCCN2CCCCCC2)cc1	-32%	-2%	-7	-84*
COc1ccc(C)cc1N/C(N)=N/c1nc(C)cc(C)n1	-8%	-7%	1	0
CCCCCCSc1cccc(-c2nc3ccc(C)cn3c2NCc2ccccc2)c1	?	-3%	14	108
O=C(NC1(C(F)(F)F)NC(=O)N(CC2CCCCC2)C1=O)c1ccco1 (stereo not given)	-18%	-1%	-3	-51*
COc1ccc(S(=O)(=O)N2CCCCCC2)cc1C(=O)NCCc1ccccc1	?	5%	-17	?
CC(C)=CC1C=C(C)C(C)C2C(=O)NNC(=O)C12 (stereo not given)	0%	-5%	2	-97*
CCCOc1ccc(C(=O)NNC(=S)NC(=O)c2ccco2)cc1	?	7%	1	-22
O=C(Cn1c(=O)oc2cc(S(=O)(=O)N3CCCC3)ccc21)N1CCN(c2ccccc2)CC1	-17%	-5%	-8	-58*
Cc1ccc(Sc2ccc(CO)cc2[N+](=O)[O-])cc1	-19%	16%	-8	?
Cc1cccc(NC(=O)C2CCCN(S(=O)(=O)c3cccc4nonc34)C2)c1C (stereo not given)	9%	nt	-15	nt
CCOC(=O)C1CCCN(CC(=O)c2ccc(F)cc2)C1 (stereo not given)	7%	0%	-14	-66*
CCS(=O)(=O)CCSc1nc2ccccc2o1	4%	5%	-2	-11
CC(C)=CCC[C@@](C)(O)[C@H]1CC=C(C)CC1	nt	nt	3	nt
c1ccc2c(c1)CC(N1CCCCC1)c1ccccc1S2 (stereo not given)	-11%	-1%	-3	-1
C#CCNC(=O)C1=C[C@H](c2ccc(C(F)(F)F)cc2)[C@@H](CCCO)[C@H](OCC)O1	?	3%	34*	0
S=C(Nc1ccc(Cl)cc1)NC1CC2CCCC(C1)N2C1CC1 (stereo not given)	?	-2%	1	10
Cc1nn2c3c(cnc2c1-c1ccc(Cl)cc1)C(=O)CC(c1ccco1)C3 (stereo not given)	0%	0%	0	-52*
